Test results published in PubChem BioAssay (NCI).
Values joined by “and” are separate entries in the source; they are usually repeats but may differ in a detail not shown here. Equal values may be shown once. This is part of a sample that, as a whole, favours compounds with a hit. Of some 79,000 tested, about 15% had one in any assay. More than one record can exist for a structure, and the calls need not agree. Active and inactive are the calls of the source. No stated cut-off is given here; in the data, active means growth inhibition above about 70%; inactive means the rest.

Experiments:
[1] = NCI Yeast Anticancer Drug Screen. Data for the rad52 strain (AID 147);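 further: 0% = growth of vehicle-treated control cultures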; conditions: S. cerevisiae rad52 mutant growth inhibition, stronger effect = higher value
In short: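 Measured: yeast growth inhibition. System: strain with a defined DNA damage repair alteration. Reference: vehicle-treated control cultures.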

[2] = NCI Yeast Anticancer Drug Screen. Data for the wt1 strain (AID 149);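 further: 0% = growth of vehicle-treated wt1 cultures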; conditions: S. cerevisiae wt1 strain (SPY 50644) growth inhibition, stronger effect = higher value
In short: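 wt1 strain grown with compound or vehicle; inhibition taken from the growth difference.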

[3] = NCI Yeast Anticancer Drug Screen. Data for the rad50EPP+ strain (AID 151);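 further: 0% = growth of vehicle-treated control cultures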; conditions: S. cerevisiae rad50 mutant strain, stronger effect = higher value
In short: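 One strain with a rad50 alteration (rad50EPP+) was compound-treated, its growth then compared to that of vehicle controls.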

[4] = NCI Yeast Anticancer Drug Screen. Data for the mgt1 strain (AID 153); conditions: S. cerevisiae mgt1 mutant growth inhibition, stronger effect = higher value
In short: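 After exposure of the mgt1 yeast mutant to compound, growth was measured and reported as inhibition compared with vehicle controls.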

[5] = NCI Yeast Anticancer Drug Screen. Data for the rad50 strain (AID 155);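 further: 0% = growth of vehicle-only cultures of the same strain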; conditions: S. cerevisiae rad50 strain growth inhibition, stronger effect = higher value
In short: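 DNA repair mutant yeast, compound exposure, growth read-out; inhibition is taken relative to vehicle.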

[6] = NCI Yeast Anticancer Drug Screen. Data for the rad14 strain (AID 159);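 further: 0% = growth of vehicle-treated control cultures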; conditions: S. cerevisiae rad14 strain growth inhibition, stronger effect = higher value
In short: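 DNA repair-defective yeast, compound-exposed; % growth inhibition derived by comparison with vehicle-treated controls.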

[7] = NCI Yeast Anticancer Drug Screen. Data for the sgs1 mgt1 strain (AID 161);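 further: 0% = growth of cultures given vehicle only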; conditions: S. cerevisiae sgs1 mgt1 strain, stronger effect = higher value
In short: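 Read-out: growth inhibition vs vehicle controls. Cells: mutant yeast strain deficient in DNA damage repair.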

[8] = NCI Yeast Anticancer Drug Screen. Data for the CLN2oe strain (AID 163);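 further: 0% = growth of vehicle-only control cultures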; conditions: S. cerevisiae CLN2oe strain, stronger effect = higher value
In short: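 Here, growth inhibition in a cell-cycle-altered yeast strain after compound exposure was quantified against vehicle control growth.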

[9] = NCI Yeast Anticancer Drug Screen. Data for the cln2 rad14 strain (AID 165);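 further: 0% = growth equal to vehicle treated cultures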; conditions: S. cerevisiae cln2 rad14 strain, stronger effect = higher value
In short: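 Growth of compound-exposed yeast (cln2 rad14 genotype) measured and expressed as inhibition relative to vehicle.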

[10] = NCI Yeast Anticancer Drug Screen. Data for the bub3 strain (AID 167); conditions: S. cerevisiae bub3 mutant strain, stronger effect = higher value
In short: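 In this screen, a yeast mutant lacking normal mitotic checkpoint function is challenged with compound. Relative growth versus vehicle gives the inhibition value.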

[11] = NCI Yeast Anticancer Drug Screen. Data for the wt2 strain (AID 169);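 further: 0% = growth of vehicle-treated yeast cultures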; conditions: S. cerevisiae wt2 strain growth inhibition, stronger effect = higher value
In short: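 Genetically defined yeast strains from a DNA-repair/cell-cycle panel were used. Compound-exposed yeast growth was measured, and the inhibition was calculated relative to vehicle treatment.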

[12] = NCI Yeast Anticancer Drug Screen. Data for the mlh1 strain (AID 171);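 further: 0% = growth of vehicle-treated control cultures of the same strain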; conditions: S. cerevisiae mlh1 strain growth inhibition, stronger effect = higher value
In short: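 Here the genetically defined yeast mutant is grown with each compound, and the extent to which its growth falls below that of vehicle-exposed cells is reported.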

[13] = NCI Yeast Anticancer Drug Screen. Data for the sgs1 strain (AID 173);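 further: 0% = growth of vehicle-only control cultures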; conditions: S. cerevisiae sgs1 mutant, stronger effect = higher value
In short: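 Relative growth inhibition, referenced to vehicle, was determined in a yeast strain with a defined alteration affecting DNA damage repair or cell cycle control after compound exposure.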

[14] = NCI Yeast Anticancer Drug Screen. Data for the mlh1 rad18 strain (AID 175); conditions: S. cerevisiae mlh1 rad18 strain growth inhibition, stronger effect = higher value
In short: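 In this whole-cell yeast screen, a strain with altered DNA damage repair is challenged with compound, and its growth is measured against matched vehicle-treated controls.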

[15] = NCI Yeast Anticancer Drug Screen. Data for the rad18 strain (AID 177); conditions: S. cerevisiae rad18 mutant growth inhibition, stronger effect = higher value
In short: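 Screen uses a yeast strain with a defined lesion in DNA damage repair; compound effect is read as loss of growth compared to untreated vehicle cultures.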

[16] = NCI Yeast Anticancer Drug Screen. Data for the mec2-1 strain (AID 157); conditions: S. cerevisiae mec2-1 strain, stronger effect = higher value
In short: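 Test agents were screened against the mec2-1 yeast strain, with defined DNA repair or cell cycle alteration. Growth was scored as inhibition against vehicle-only controls.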

[17] = at 5.0 µM (retest, dose inferred, filed as 0.5)
[18] = at 50.0 µM (retest, dose inferred, filed as 5.0)

Measured: growth inhibition

O=C(O)C1C2c3ccccc3C(c3ccccc32)C1C(=O)O (stereo not drawn)
inactive: [1]; at 1.2 µM -1% | [1]; at 3.7 µM -1% | [1]; at 11.0 µM 2% | [1]; at 33.0 µM 0% | [1]; at 100.0 µM 11% | [2]; at 1.2 µM -3% | [2]; at 3.7 µM -3% | [2]; at 11.0 µM -2% | [2]; at 33.0 µM -1% | [2]; at 100.0 µM -2% | [3]; at 1.2 µM -4% | [3]; at 3.7 µM -3% | [3]; at 11.0 µM 2% | [3]; at 33.0 µM -3% | [3]; at 100.0 µM -4% | [4]; at 1.2 µM -3% | [4]; at 3.7 µM -2% | [4]; at 11.0 µM -2% | [4]; at 33.0 µM -2% | [4]; at 100.0 µM 0% | [5]; at 1.2 µM 0% | [5]; at 3.7 µM 4% | [5]; [17] 7% | [5]; at 11.0 µM 4% | [5]; at 33.0 µM 3% | [5]; [18] 47% | [5]; at 50.0 µM 52.6% and -32.8% | [5]; at 100.0 µM 12% | [6]; at 1.2 µM -2% | [6]; at 3.7 µM 1% | [6]; at 11.0 µM 0% | [6]; at 33.0 µM -2% | [6]; at 100.0 µM 2% | [7]; [17] -5% | [7]; [18] 16% | [7]; at 50.0 µM 52.7% and -33% | [8]; at 1.2 µM -4% | [8]; at 3.7 µM 2% | [8]; at 11.0 µM -4% | [8]; at 33.0 µM -3% | [8]; at 100.0 µM 1% | [9]; [17] 3% | [9]; [18] 10% | [9]; at 50.0 µM 25% and 11.1% | [10]; at 1.2 µM -4% | [10]; at 3.7 µM -3% | [10]; [17] 2% | [10]; at 11.0 µM -5% | [10]; at 33.0 µM -2% | [10]; [18] 17% | [10]; at 100.0 µM -2% | [11]; at 1.2 µM 0% | [11]; at 3.7 µM -10% | [11]; at 11.0 µM 5% | [11]; at 33.0 µM -1% | [11]; at 100.0 µM -16% | [12]; at 1.2 µM -4% | [12]; at 3.7 µM -4% | [12]; at 11.0 µM -1% | [12]; at 33.0 µM -4% | [12]; at 100.0 µM 1% | [13]; at 1.2 µM -12% | [13]; at 3.7 µM -22% | [13]; at 11.0 µM -3% | [13]; at 33.0 µM 5% | [13]; at 100.0 µM 12% | [14]; [17] 3% | [14]; [18] 69% | [14]; at 50.0 µM 37.1% and -42.5% | [15]; at 1.2 µM -4% | [15]; at 3.7 µM -2% | [15]; at 11.0 µM -1% | [15]; at 33.0 µM -2% | [15]; at 100.0 µM 6%
71.2% (active) and -29.5% (inactive): [10]; at 50.0 µM

O=c1oc2ccccc2c(O)c1C(c1ccc2ccccc2c1)c1c(O)c2ccccc2oc1=O
active: [1]; at 100.0 µM 97% | [2]; at 100.0 µM 98% | [5]; [18] 93% | [5]; at 50.0 µM 73.7% | [5]; at 100.0 µM 97% | [16]; at 33.0 µM 76% | [16]; [18] 78% | [16]; at 50.0 µM 86.5% | [16]; at 100.0 µM 98% | [6]; at 100.0 µM 99% | [7]; [18] 92% | [9]; [18] 96% | [10]; [18] 93% | [10]; at 100.0 µM 97% | [11]; at 33.0 µM 97% | [11]; at 100.0 µM 94% | [12]; at 33.0 µM 75% | [12]; at 100.0 µM 99% | [13]; at 33.0 µM 73% | [13]; at 100.0 µM 98% | [14]; at 50.0 µM 80% | [15]; at 100.0 µM 98%
inactive: [1]; at 1.2 µM -8% | [1]; at 3.7 µM 12% | [1]; at 11.0 µM 21% | [1]; at 33.0 µM 64% | [2]; at 1.2 µM -10% | [2]; at 3.7 µM 4% | [2]; at 11.0 µM 1% | [2]; at 33.0 µM 50% | [3]; at 1.2 µM 6% | [3]; at 3.7 µM 41% | [3]; at 11.0 µM 51% | [3]; at 33.0 µM 50% | [3]; at 100.0 µM 46% | [5]; at 1.2 µM 12% | [5]; at 3.7 µM 10% | [5]; [17] 47% | [5]; at 11.0 µM 17% | [5]; at 33.0 µM 58% | [16]; at 1.2 µM 10% | [16]; at 3.7 µM 15% | [16]; [17] 17% | [16]; at 11.0 µM 31% | [6]; at 1.2 µM 12% | [6]; at 3.7 µM 21% | [6]; at 11.0 µM 26% | [6]; at 33.0 µM 66% | [7]; [17] -24% | [7]; at 50.0 µM 46.1% | [9]; [17] 19% | [9]; at 50.0 µM 40.2% | [10]; at 1.2 µM 8% | [10]; at 3.7 µM -8% | [10]; [17] 10% | [10]; at 11.0 µM 22% | [10]; at 33.0 µM 55% | [10]; at 50.0 µM 28.4% | [11]; at 1.2 µM -25% | [11]; at 3.7 µM -21% | [11]; at 11.0 µM 38% | [12]; at 1.2 µM -1% | [12]; at 3.7 µM 20% | [12]; at 11.0 µM 33% | [13]; at 1.2 µM 27% | [13]; at 3.7 µM 30% | [13]; at 11.0 µM 36% | [14]; [17] 12% | [14]; [18] 40% | [15]; at 1.2 µM 10% | [15]; at 3.7 µM 7% | [15]; at 11.0 µM 33% | [15]; at 33.0 µM 55%
